Measurements taken from PubChem BioAssay (EPA / NIEHS).
Results filed as inconclusive are left out. A structure can be active in one record and inactive in another. Activity calls are given as the source filed them. Rule for the calls, unless noted: active = hit-call score of the fitted dose curve at least 0.9, where 1 is the maximum; inactive = score below 0.9.

Columns and labels:
[1] = CCTE_Deisenroth_AIME_384WELL_CTox_Inactive: Cytotoxicity Assessment (CTOX) in CCTE's 384-well Estrogen Receptor Transactivation Assay without AIME metabolic competence (metabolism negative), Deisenroth Lab (AID 2284039; active = hit-call score of the fitted dose curve at least 0.9, where 1 is the maximum;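 note: cell viability via live-cell protease substrate cleaved to fluorescent probe; cells exposed 24 h to medium preincubated 2 h with alginate-water beads without S9; loss of fluorescence signal means loss of viability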)
How it was run: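 Fluorescent protease-substrate viability readout after 24 h exposure of VM7Luc4E2 cells to conditioned medium. Chemicals (0.002–200 uM) first sat 2 h over alginate-water beads, no S9. Data fitted bidirectionally, loss of signal meaning viability loss.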

[2] = read-out: Interferon-inducible T-cell alpha chemoattractant (ITAC), CXCL11 (gene 6373); assay: BSK_hDFCGF_ITAC: BioMAP Diversity Plus: hDFCGF Assay for Interferon-inducible T-cell alpha chemoattractant (ITAC) Biomarker Activity (AID 2284251); conditions: primary human foreskin fibroblasts
How it was run: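 Primary human foreskin fibroblasts (hDFCGF system) treated for 24 h; I-TAC quantified by ELISA. Gain-direction fitting versus DMSO; parallel SRB staining of total protein flagged overt cytotoxicity.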

[3] = target: human Phosphodiesterase 10 (PDE10), PDE10A (gene 10846) (UniProt Q9Y233); assay: NVS_ENZ_hPDE10: NovaScreen (NVS) Enzymatic Assay for human Phosphodiesterase 10 (PDE10) (AID 2283195; active = hit-call score of the fitted dose curve at least 0.9, where 1 is the maximum)
How it was run: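 Recombinant human PDE10 with fluorescent substrate, 1 h, product separated by electrophoretic mobility shift. Loss of enzyme activity fitted against DMSO; initial screen 25 uM in duplicate, actives run to 50 uM maximum.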

[4] = read-out: Actin alpha 1 (ACTA1), ACTA1 (gene 58); assay: BSK_MyoF_ACTA1: BioMAP Diversity Plus: MyoF Assay for Actin alpha 1 (ACTA1) Biomarker Activity (AID 2284244); conditions: primary human lung fibroblasts
How it was run: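 Lung fibroblasts, human primary, 24 h compound exposure → a-SMA ELISA. Positive-direction fit vs DMSO control.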

[5] = read-out: Basic fibroblast growth factor (bFGF), FGF2 (gene 2247); assay: BSK_MyoF_bFGF: BioMAP Diversity Plus: MyoF Assay for Basic fibroblast growth factor (bFGF) Biomarker Activity (AID 2284246); conditions: primary human lung fibroblasts
How it was run: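 ELISA-measured bFGF level serves as the read-out, taken 24 h after chemical dosing of human lung fibroblasts. Values represent signal gain over the DMSO negative control.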

[6] = read-out: Collagen IV, COL4A1 (gene 1282); assay: BSK_MyoF_CollagenIV: BioMAP Diversity Plus: MyoF Assay for Collagen IV Biomarker Activity (AID 2284247); conditions: primary human lung fibroblasts
How it was run: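 Steps: dose human lung fibroblasts; culture 24 h; quantify Collagen IV by ELISA; fit increase versus DMSO control. Parallel SRB total-protein staining (0.1% SRB after 10% TCA fixation, 560 nm) tracks overt cytotoxicity.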

[7] = read-out: Plasminogen activator inhibitor-1 (PAI1), SERPINE1 (gene 5054); assay: BSK_MyoF_PAI1: BioMAP Diversity Plus: MyoF Assay for Plasminogen activator inhibitor-1 (PAI1) Biomarker Activity (AID 2284256); conditions: primary human lung fibroblasts;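 note: PAI-1 protein level measured by ELISA in fibroblast cultures; PAI-1 read 24 h after compound addition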
How it was run: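 ELISA read-out of PAI-1 from primary human lung fibroblast cultures 24 h after dosing; gain-of-signal fit versus DMSO control.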

[8] = read-out: Interleukin-8 (IL8), CXCL8 (gene 3576); assay: BSK_MyoF_IL8: BioMAP Diversity Plus: MyoF Assay for Interleukin-8 (IL8) Biomarker Activity (AID 2284261); conditions: primary human lung fibroblasts
How it was run: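 ELISA read-out of IL-8 from primary human lung fibroblasts, 24 h post-dose; positive-direction curve fitting relative to DMSO vehicle baseline.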

Decorin, DCN (gene 1634) = assay: BSK_MyoF_Decorin: BioMAP Diversity Plus: MyoF Assay for Decorin Biomarker Activity (AID 2284265); conditions: primary human lung fibroblasts
How it was run: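 Human lung fibroblasts in the MyoF system were exposed to compound for 24 h, after which decorin was quantified by ELISA. Activity was fitted in the positive direction relative to DMSO negative control.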

[9] = read-out: Matrix Metallopeptidase 1 (MMP1), MMP1 (gene 4312); assay: BSK_MyoF_MMP1: BioMAP Diversity Plus: MyoF Assay for Matrix Metallopeptidase 1 (MMP1) Biomarker Activity (AID 2284268); conditions: primary human lung fibroblasts
How it was run: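 ELISA readout of MMP1 in primary human lung fibroblast cultures, 24 h post-dosing. Gain of signal versus DMSO vehicle control defines activity. Parallel SRB staining (0.1% after 10% TCA fixation, 560 nm) flags overt cytotoxicity.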

[10] = read-out: TIMP metallopeptidase inhibitor 1 (TIMP1), TIMP1 (gene 7076); assay: BSK_MyoF_TIMP1: BioMAP Diversity Plus: MyoF Assay for TIMP metallopeptidase inhibitor 1 (TIMP1) Biomarker Activity (AID 2284269); conditions: primary human lung fibroblasts
How it was run: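 ELISA read-out of TIMP-1 from primary human lung fibroblast cultures 24 h after compound dosing; gain of signal relative to DMSO vehicle baseline defines activity.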

[11] = target: human Peroxisome Proliferator-activated Receptor alpha (PPARa), PPARA (gene 5465) (UniProt Q07869); assay: NVS_NR_hPPARa: NovaScreen (NVS) Nuclear Receptor Binding Assay for human Peroxisome Proliferator-activated Receptor alpha (PPARa) (AID 2283359; active = hit-call score of the fitted dose curve at least 0.9, where 1 is the maximum;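 note: activity means loss of TR-FRET signal versus DMSO baseline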)
How it was run: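 Cell-free TR-FRET binding assay with extracted PPARα protein, read 1 h after dosing. Primary screen in duplicate at 25 uM, with actives retested in concentration series. Loss of signal versus DMSO.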

SERPINA7 (gene 6906) = assay: CCTE_GLTED_hTBG: CCTE's human Thyroxine-binding Globulin (TBG) Inhibition Assay, Great Lakes Toxicology and Ecology Division (GLTED) Lab (AID 2284343; active = hit-call score of the fitted dose curve at least 0.9, where 1 is the maximum;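 note: active chemicals lower fluorescence versus DMSO baseline by displacing probe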)
How it was run: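 hTBG + test chem, 2 h; ANSA probe displacement; fluorescence readout ex380/em475; DMSO = neg ctrl/baseline; cell-free.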

TTR (gene 7276) = assay: CCTE_GLTED_hTTR_0.125uM: CCTE's human Transthyretin (hTTR) Inhibition Assay, with 0.125uM TTR, Great Lakes Toxicology and Ecology Division (GLTED) Lab (AID 2284431);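 note: hits lower the fluorescence signal relative to DMSO baseline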
How it was run: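 Cell-free displacement of the fluorescent probe ANSA from human TTR (0.125uM) after 2 h incubation with test chemical. Fluorescence read at 380 nm excitation/475 nm emission; loss of signal fitted relative to DMSO baseline.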

[12] = target: Peroxisome proliferator-activated receptor gamma (Homo sapiens) (UniProt P37231); assay: NVS_NR_hPPARg: NovaScreen (NVS) Nuclear Receptor Binding Assay for human Peroxisome Proliferator-activated Receptor gamma (PPARg) (AID 2283370; active = hit-call score of the fitted dose curve at least 0.9, where 1 is the maximum)
How it was run: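 Cell-free binding to extracted PPARg protein, read by fluorescence polarization 2 h after dosing; loss of signal relative to DMSO baseline marks displacement. Primary screen in duplicate at 25 uM, actives retested in concentration series.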

[13] = target: Bile acid receptor (Homo sapiens) (UniProt Q96RI1); assay: OT_FXR_FXRSRC1_0480: Odyssey Thera (OT) 8-hour HEK293T Protein-Complementation Assay for Farnesoid X receptor/SRC-1 Co-activator (AID 2283383; active = hit-call score of the fitted dose curve at least 0.9, where 1 is the maximum)
How it was run: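 Human kidney HEK293T cells carried FXR/SRC-1 fragment-complementation constructs. Compounds were added and incubated 8 h. Reporter reassembly upon receptor–co-activator interaction was then quantified by fluorescence, with curves fitted in the positive direction relative to DMSO.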

[14] = system: Sodium/Iodide Symporter (NIS), SLC5A5 (gene 6528); assay: CPHEA_Stoker_NIS_Inhibition_RAIU: CPHEA's Radioactive Iodide Uptake (RAIU) Assay for Sodium/Iodide Symporter (NIS) Inhibition, Stoker and Laws Labs (AID 2283841; active = hit-call score of the fitted dose curve at least 0.9, where 1 is the maximum)
How it was run: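 Iodide uptake read as CPM of intracellular 125I (final 329 pM) after 2 h room-temperature exposure in HEPES-buffered HBSS, pH 7.4. Human NIS-expressing HEK293T cells; six concentrations 0.001–100 uM, 0.5% DMSO, normalised to DMSO wells.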

[15] = target: human Ephrin type-A Receptor 1 (EphA1), EPHA1 (gene 2041) (UniProt P21709); assay: NVS_ENZ_hEphA1: NovaScreen (NVS) Enzymatic Assay for human Ephrin type-A Receptor 1 (EphA1) (AID 2283158; active = hit-call score of the fitted dose curve at least 0.9, where 1 is the maximum;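 note: activity is signal loss versus DMSO meaning EphA1 kinase inhibition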)
How it was run: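 Cell-free enzymatic assay with recombinant EphA1 and fluorescent substrate; product separated by electrophoretic mobility shift, fluorescence intensity read 1 hour after dosing. Loss of signal versus DMSO baseline; primary duplicate screen at 25 uM, actives followed to 50 uM top concentration.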

[16] = system: Thyroperoxidase (TPO), gene 54314; assay: CCTE_Simmons_AUR_rTPO: CCTE's Amplex UltraRed Assay for Thyroperoxidase (TPO) Inhibition, Simmons Lab (AID 2283662; active = hit-call score of the fitted dose curve at least 0.9, where 1 is the maximum)
How it was run: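 Rat thyroid microsomes (5 ug protein) were incubated with test compound (8 concentrations, 5 nM–87.5 uM final, 0.5% DMSO), 25 uM Amplex UltraRed and 300 uM H2O2 in 200 mM phosphate buffer for 30 min at 37C in the dark; fluorescence read at 544/590 nm.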

[17] = target: Luciferin 4-monooxygenase (Photinus pyralis) (UniProt P08659); assay: CCTE_Simmons_QuantiLum_inhib_2: CCTE's Firefly Luciferase Inhibition Assay, Simmons Lab (AID 2283767; active = hit-call score of the fitted dose curve at least 0.9, where 1 is the maximum)
How it was run: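 Luminescence loss relative to DMSO vehicle defines inhibition; detection reagent containing 150 uM D-luciferin and 147 uM dATP (final, pH 7.8) is injected immediately before each read. Enzyme is preincubated with an 8-point titration (5 nM–87.5 uM final) for 30 min at 37C.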

Measured: AC50

human Phosphodiesterase 10 (PDE10), PDE10A (gene 10846), sequence (Q9Y233 whole entry, looked up): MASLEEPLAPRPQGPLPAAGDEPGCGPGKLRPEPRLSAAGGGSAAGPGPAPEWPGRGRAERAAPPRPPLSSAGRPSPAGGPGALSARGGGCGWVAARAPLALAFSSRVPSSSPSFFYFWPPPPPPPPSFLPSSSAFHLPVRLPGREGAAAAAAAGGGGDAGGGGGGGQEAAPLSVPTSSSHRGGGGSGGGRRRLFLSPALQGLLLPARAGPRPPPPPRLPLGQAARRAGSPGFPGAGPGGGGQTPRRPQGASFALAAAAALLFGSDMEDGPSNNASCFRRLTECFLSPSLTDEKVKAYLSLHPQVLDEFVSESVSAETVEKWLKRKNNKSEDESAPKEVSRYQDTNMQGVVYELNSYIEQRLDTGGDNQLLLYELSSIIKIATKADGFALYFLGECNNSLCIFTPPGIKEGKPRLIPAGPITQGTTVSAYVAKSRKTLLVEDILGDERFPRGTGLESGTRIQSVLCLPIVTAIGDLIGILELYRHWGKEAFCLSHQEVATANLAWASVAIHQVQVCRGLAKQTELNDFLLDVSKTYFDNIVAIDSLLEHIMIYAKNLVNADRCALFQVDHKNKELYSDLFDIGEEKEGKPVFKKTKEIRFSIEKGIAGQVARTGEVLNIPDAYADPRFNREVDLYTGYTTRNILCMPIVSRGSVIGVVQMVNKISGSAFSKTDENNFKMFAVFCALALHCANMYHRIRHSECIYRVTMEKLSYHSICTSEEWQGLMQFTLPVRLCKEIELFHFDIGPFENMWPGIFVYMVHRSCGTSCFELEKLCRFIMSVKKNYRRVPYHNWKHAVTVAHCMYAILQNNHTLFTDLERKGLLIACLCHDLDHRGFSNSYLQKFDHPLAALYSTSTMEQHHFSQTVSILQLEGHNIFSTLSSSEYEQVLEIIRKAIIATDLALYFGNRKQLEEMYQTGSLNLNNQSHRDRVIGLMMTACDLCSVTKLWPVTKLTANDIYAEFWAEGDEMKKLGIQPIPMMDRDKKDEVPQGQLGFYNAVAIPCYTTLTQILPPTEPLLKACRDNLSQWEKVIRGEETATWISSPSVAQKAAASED
Bile acid receptor (Homo sapiens), sequence (Q96RI1 whole entry, looked up, the tested form may be a part): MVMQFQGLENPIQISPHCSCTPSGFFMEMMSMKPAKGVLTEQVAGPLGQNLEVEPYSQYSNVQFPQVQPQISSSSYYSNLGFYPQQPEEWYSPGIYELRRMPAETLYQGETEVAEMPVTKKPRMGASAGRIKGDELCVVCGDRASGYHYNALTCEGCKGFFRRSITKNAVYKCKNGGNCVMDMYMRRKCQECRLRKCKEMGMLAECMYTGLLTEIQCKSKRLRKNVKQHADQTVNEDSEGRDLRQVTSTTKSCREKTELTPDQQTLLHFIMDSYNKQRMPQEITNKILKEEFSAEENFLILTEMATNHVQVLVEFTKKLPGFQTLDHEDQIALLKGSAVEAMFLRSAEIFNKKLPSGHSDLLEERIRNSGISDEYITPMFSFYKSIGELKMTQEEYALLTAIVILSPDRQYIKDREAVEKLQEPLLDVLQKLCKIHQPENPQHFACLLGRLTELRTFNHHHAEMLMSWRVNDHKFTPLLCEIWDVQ
Peroxisome proliferator-activated receptor gamma (Homo sapiens), sequence (P37231 whole entry, looked up): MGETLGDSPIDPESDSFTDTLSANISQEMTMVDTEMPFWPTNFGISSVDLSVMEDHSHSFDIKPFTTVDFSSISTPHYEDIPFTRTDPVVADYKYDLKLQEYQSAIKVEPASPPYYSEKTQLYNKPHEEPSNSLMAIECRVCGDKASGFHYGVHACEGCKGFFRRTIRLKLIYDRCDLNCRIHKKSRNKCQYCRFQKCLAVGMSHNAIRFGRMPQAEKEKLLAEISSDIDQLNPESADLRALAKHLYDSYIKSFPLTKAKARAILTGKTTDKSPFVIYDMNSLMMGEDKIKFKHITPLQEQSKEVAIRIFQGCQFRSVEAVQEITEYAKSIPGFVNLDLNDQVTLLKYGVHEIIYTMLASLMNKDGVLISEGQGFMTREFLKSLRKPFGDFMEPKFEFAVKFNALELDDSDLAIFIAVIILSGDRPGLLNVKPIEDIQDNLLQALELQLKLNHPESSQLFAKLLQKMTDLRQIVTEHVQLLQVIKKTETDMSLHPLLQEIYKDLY
Luciferin 4-monooxygenase (Photinus pyralis), sequence (P08659 whole entry, looked up): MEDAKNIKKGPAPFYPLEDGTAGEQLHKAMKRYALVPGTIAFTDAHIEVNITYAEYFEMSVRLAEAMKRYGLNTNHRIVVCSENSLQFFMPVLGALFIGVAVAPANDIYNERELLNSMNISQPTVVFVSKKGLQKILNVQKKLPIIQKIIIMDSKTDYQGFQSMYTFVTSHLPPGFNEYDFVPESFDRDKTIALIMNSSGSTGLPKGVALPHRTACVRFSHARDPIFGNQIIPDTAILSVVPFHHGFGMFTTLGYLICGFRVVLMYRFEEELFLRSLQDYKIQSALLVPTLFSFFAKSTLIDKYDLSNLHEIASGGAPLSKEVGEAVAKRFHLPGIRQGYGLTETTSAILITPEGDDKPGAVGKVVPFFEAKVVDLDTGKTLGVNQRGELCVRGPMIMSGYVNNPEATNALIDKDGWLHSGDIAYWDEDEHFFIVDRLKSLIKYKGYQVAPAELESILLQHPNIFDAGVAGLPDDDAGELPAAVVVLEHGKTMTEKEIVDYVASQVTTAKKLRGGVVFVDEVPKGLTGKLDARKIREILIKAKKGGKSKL
human Peroxisome Proliferator-activated Receptor alpha (PPARa), PPARA (gene 5465), sequence (Q07869 whole entry, looked up): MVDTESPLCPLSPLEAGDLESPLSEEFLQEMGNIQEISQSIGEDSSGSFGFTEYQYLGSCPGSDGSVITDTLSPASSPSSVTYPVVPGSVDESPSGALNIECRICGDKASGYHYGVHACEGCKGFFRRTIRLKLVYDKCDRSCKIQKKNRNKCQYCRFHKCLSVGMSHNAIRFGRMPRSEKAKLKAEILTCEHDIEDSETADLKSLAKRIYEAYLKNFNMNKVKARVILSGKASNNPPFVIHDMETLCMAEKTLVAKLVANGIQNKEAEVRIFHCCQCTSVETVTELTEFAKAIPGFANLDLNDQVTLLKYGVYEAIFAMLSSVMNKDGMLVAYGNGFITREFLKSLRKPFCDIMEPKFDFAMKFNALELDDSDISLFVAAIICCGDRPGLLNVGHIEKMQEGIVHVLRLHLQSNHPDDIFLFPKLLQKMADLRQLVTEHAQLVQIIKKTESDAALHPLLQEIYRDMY
human Ephrin type-A Receptor 1 (EphA1), EPHA1 (gene 2041), sequence (P21709 whole entry, looked up): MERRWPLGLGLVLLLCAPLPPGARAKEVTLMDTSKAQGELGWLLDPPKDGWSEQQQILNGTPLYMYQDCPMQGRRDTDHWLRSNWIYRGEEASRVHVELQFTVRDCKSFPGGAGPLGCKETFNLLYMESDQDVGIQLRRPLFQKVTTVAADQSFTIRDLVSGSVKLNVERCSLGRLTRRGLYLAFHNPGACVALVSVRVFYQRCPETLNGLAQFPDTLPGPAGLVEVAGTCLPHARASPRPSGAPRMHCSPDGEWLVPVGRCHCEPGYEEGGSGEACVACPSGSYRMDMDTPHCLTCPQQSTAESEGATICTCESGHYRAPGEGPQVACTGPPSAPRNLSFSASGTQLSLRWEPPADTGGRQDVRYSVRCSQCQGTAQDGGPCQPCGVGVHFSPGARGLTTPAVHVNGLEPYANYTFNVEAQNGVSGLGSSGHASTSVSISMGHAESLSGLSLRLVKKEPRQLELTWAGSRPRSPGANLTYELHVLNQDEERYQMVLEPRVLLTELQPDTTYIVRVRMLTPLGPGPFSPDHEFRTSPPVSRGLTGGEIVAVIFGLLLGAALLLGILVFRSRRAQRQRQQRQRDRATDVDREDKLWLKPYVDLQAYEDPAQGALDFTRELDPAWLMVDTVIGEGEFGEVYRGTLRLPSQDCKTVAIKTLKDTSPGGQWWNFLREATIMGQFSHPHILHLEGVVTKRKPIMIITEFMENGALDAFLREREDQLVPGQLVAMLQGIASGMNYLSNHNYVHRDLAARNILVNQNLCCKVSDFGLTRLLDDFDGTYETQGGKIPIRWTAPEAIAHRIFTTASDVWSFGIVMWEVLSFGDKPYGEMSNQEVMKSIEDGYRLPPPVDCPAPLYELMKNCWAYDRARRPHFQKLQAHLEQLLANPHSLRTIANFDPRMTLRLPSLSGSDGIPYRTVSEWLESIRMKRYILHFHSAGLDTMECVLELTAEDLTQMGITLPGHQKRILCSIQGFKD

CC[N+](CC)(CC(=O)Nc1c(C)cccc1C)Cc1ccccc1 (tested in a mixture with another compound)
inactive: [1] | [2]

CC(C)CC(=O)O
inactive: [3]

CCCCCCCCCC/C=C/C1CC(=O)OC1=O (stereo not drawn)
inactive: [4] | [5] | [6] | [7] | [8] | Decorin, DCN (gene 1634) | [9] | [10]

CCC(C)(CCC(C)C)C(=O)O (stereo not drawn)
inactive: [1]

CCC(C)=NO
inactive: [1]

CCCCCCC(O)CCCCCCCCCCC(=O)OC (stereo not drawn)
inactive: [4] | [5] | [6] | [7] | [8] | Decorin, DCN (gene 1634) | [9] | [10]

CCC(C)NC(N)=O (stereo not drawn)
inactive: [3]

Cc1cc(O)cc(C)c1Cl
active: SERPINA7 (gene 6906) 22.3 µM | TTR (gene 7276) 7.71 µM
inactive: [11]

CCCCCC[C@@H](O)C/C=C\CCCCCCCC(=O)O
inactive: [14]
active: [11] 36.8 µM | [12] 15.1 µM | [13] 74.3 µM | SERPINA7 (gene 6906) 41.4 µM | TTR (gene 7276) 10.8 µM

CC(C)CC(=O)CC(C)C
inactive: [1]

CCCCCC1CCCC(=O)O1 (stereo not drawn)
inactive: [3]

O=C(OCc1ccccc1)c1ccccc1
inactive: [13] | [14]
active: TTR (gene 7276) 20.7 µM

COC(=O)/C=C\C(=O)OC
inactive: [3] | [4] | [5] | [6] | [7] | [8] | Decorin, DCN (gene 1634) | [9] | [10]

CC[N+](CC)(CC(=O)Nc1c(C)cccc1C)Cc1ccccc1
inactive: [12] | [4] | [5] | [6] | [7] | [8] | Decorin, DCN (gene 1634) | [9] | [10]

O=C(C(=O)c1ccccc1)c1ccccc1
inactive: [4] | [5] | [7] | [8] | Decorin, DCN (gene 1634) | [9] | [10]
active: [6] 0.913 µM

CCO[Si](OCC)(OCC)c1ccccc1
inactive: [15]

CN(C)CCC(c1ccc(Cl)cc1)c1ccccn1 (stereo not drawn)
inactive: [4] | [5] | [6] | [7] | [8] | Decorin, DCN (gene 1634) | [9] | [10]

COc1ccc(C(=O)c2ccccc2O)c(O)c1
inactive: [16] | [17] | [2]
active: [2] 28.3 µM

CCCCC(CC)COC(=O)C=Cc1ccc(OC)cc1 (stereo not drawn)
inactive: [16] | [17] | [2]
